CCHF vOTU inh – CCHFV vOTU protease inhibition; inhibition, % at 11.5 µM; Pep-AMC fluorescence; 0.55% of 370,000 active; in the data active means inhibition above about 30%; further: 0% = vehicle wells with enzyme and 100% = no enzyme wells
SARS 3CLpro inh – SARS-CoV 3CLpro protease inhibition; P0C6X7; AID 1706; inhibition, % at 6 µM; 0.14% of 290,000 active; recombinant SARS-CoV 3CLpro, quenched FRET peptide cleavage; in the data active means inhibition above about 12%
BoNT-F LC inh – BoNT F light chain protease inhibition; AID 588497; Multiplex microsphere protease cleavage assay, flow cytometry; 0.22% of 360,000 active; inhibition, % at 10 µM; in the data active means inhibition above about 35%, passing the limit was not always enough; inconclusive means no clear call, values can overlap the other calls; further: plate controls were buffer without enzyme for full effect and enzyme alone for no effect
Anthrax LF inh2 – blocks Bacillus anthracis lethal factor protease; P15917; multiplex microsphere protease cleavage assay, LF; inhibition, % at 10 µM; 0.12% of 360,000 active; further: plate controls were buffer without enzyme for full effect and enzyme alone for no effect
Target sequence (P15917 whole entry, looked up): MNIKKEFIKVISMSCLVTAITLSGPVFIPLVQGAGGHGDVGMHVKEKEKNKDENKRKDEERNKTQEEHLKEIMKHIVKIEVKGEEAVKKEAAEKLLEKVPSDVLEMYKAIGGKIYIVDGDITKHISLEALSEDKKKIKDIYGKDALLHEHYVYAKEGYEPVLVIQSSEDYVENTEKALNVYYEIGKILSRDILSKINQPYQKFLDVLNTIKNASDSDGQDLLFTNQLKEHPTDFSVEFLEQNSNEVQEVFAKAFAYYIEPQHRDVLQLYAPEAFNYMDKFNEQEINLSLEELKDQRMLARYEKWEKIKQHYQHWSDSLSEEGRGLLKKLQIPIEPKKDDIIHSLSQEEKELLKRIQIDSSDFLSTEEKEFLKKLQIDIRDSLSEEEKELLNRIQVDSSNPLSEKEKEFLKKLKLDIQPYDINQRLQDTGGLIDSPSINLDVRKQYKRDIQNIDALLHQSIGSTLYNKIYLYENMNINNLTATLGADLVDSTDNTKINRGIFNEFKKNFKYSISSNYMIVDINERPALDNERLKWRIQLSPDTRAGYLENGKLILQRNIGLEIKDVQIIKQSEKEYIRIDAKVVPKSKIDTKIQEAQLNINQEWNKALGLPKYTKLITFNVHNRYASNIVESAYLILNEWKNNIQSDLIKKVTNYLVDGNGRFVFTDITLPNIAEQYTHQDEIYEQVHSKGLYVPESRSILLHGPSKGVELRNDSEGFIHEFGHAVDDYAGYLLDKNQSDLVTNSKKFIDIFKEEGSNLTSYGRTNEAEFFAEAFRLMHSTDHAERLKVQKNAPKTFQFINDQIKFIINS
BoNT A protease – inhibitors of Botulinum neurotoxin A light chain protease; inhibition, % at 10 µM; multiplex microsphere protease substrate cleavage, flow cytometry; AID 588499; 0.17% of 360,000 active; further: plate controls were buffer without enzyme for full effect and enzyme alone for no effect
Autofluor counter – compound fluorescence in toxin protease inhibitor counterscreen. 3.1% of 360,000 active. compound autofluorescence counterscreen, microsphere flow cytometry; active compounds read high. fluorescence intensity (concentration not given with the values). AID 624483; in the data active means fluorescence intensity above about 16000; inconclusive means no clear call, values can overlap the other calls
* hit, by the source's call; u = inconclusive; x = no result given. Compounds with a hit are over-represented: about 3.9% of the library has one in this group of screens. Unless noted, no stated cut-off is given here; in the data, active means inhibition above about 30%; inconclusive means no clear call, values can overlap the other calls; inactive means below that.

SMILES | CCHF vOTU inh | SARS 3CLpro inh | BoNT-F LC inh | Anthrax LF inh2 | BoNT A protease | Autofluor counter
CCOC(=O)c1cnc(SCC(=O)c2ccccc2)nc1N | -4 | -9 | -4 | 0 | -1 | 24281*
CCOC(=O)c1c(C)oc2c1c(C(c1cccnc1)N1CCCCC1)c(O)c1ccccc12 (centres undefined) | 11 | 0 | -11 | 1 | 0 | 2682
Cc1ccccc1CN1CCNC1=O | -7 | 1 | -2 | -9 | 2 | 19805*
c1ccc(-c2nc3nc4ccccc4nc3n2CC2CCCO2)cc1 (centres undefined) | -56 | 3 | 4 | -4 | 1 | 4262
COc1cc(C)c(NC(=O)C2CCN(S(=O)(=O)c3cccs3)CC2)cc1OC | 7 | x | 1 | -4 | 0 | 2914
O=C(Nc1ccccc1N1CCCCC1)c1cccs1 | 8 | -1 | -5 | -3 | -3 | 24609*
COc1ccccc1CNC(=O)Nc1nc(C(N)Cc2ccc(Cl)cc2)cs1 (centres undefined) | 4 | x | -19 | -3 | -1 | 3726
CCOc1cc(C2c3c(n[nH]c3C)C(=O)N2c2ccc(C)cc2)ccc1O (centres undefined) | 12 | 4 | 2 | -1 | 1 | 23172*
CC(c1ccco1)N(C(=O)c1ccc(C(F)(F)F)cc1)c1ccccn1 (centres undefined) | -32 | 4 | 0 | -1 | 0 | 4270
Cc1ccccc1-c1nnn(CC(=O)NCc2ccc3c(c2)OCO3)n1 | 12 | 1 | 0 | 1 | -2 | 21659*
COCCNC(=O)c1c(NC(=O)c2ccco2)n(Cc2ccccc2)c2nc3ccccc3nc12 | -58 | -3 | 8 | 5 | 12 | 3129
O=C(N/C(=C/c1cccs1)C(=O)N1CCOCC1)c1ccccc1 | -6 | 0 | 2 | 0 | 0 | 3941
O=C(O)CCNc1cc(N2CCN(C(=O)c3ccco3)CC2)c2noc3c2c1C(=O)c1ccccc1-3 | 54* | -5 | -6 | 0 | 1 | 4996
NNC(=S)Nc1ccc(OC(F)(F)F)cc1 | 8 | -1 | x | x | x | x
Cn1nc(C(C)(C)C)cc1C(=O)NCc1ccc(N2CCCC2=O)cc1 | -4 | 2 | 0 | -4 | u | 23561*
O=C(Nc1cccs1)OC1CC2CC1[C@H]1CCCCN1C2 (some centres undefined) | -9 | x | x | x | x | x
COC(=O)c1cc(OC)c(OC)cc1NC(=O)c1c(-c2ccccc2Cl)noc1C | -2 | 5 | 5 | 0 | 3 | 21663*
Cc1ccc(NC(=O)c2ccc(C)cc2)cc1 | 16 | x | -9 | -4 | 0 | 4318
Cc1ccc(NC(=O)CSc2nnc(-c3ccncc3)n2N)cc1C | 0 | -5 | -4 | 0 | -1 | 24163*
O=C(Nc1cccnc1Cl)c1cccc(S(=O)(=O)N2CCOCC2)c1 | -7 | 0 | -3 | 1 | -2 | 4783
CC1(C)CC(=O)C(C(O)c2cccc([N+](=O)[O-])c2)C(C)(C)N1 (centres undefined) | -18 | -1 | 8 | 0 | -3 | 4176
Cn1nc(-c2ccc(C(=O)N3CCN(CCO)CC3)cc2)c2ccccc2c1=O | -6 | -2 | 4 | -1 | u | 21691*
CCNc1ccc(Br)cc(C(=O)/C=C/c2ccc(Cl)cc2Cl)c1=O | 11 | 1 | 28 | 43* | u | 17500*
O=c1oc2ccccc2cc1-c1nc2c(s1)CCCC2 | -96 | 2 | 6 | 7 | u | 23234*
COCCCNC(=O)CSc1nc2ccccc2c(=O)n1CCCN1CCCCC1 | -13 | -1 | 4 | 1 | -1 | 4142
SMILES | CCHF vOTU inh | SARS 3CLpro inh | BoNT-F LC inh | Anthrax LF inh2 | BoNT A protease | Autofluor counter
O=S(=O)(c1cccc(S(=O)(=O)N2CCCC2)c1)c1cccc(S(=O)(=O)N2CCCC2)c1 | 10 | 1 | -4 | -3 | u | 21252*
CC/C(O)=C(\C#N)c1nnc2n1CCCCC2 | 3 | 5 | 1 | 0 | 1 | 20206*
CC(=NNC(=S)N1CC2CCC(CC2)C1)c1ccncn1 | 4 | x | 59* | 57* | 25 | 3716
CC(=O)c1ccc(OCCCC(=O)OCC(=O)N2CCN(S(=O)(=O)c3ccc(C)cc3C)CC2)cc1 | 16 | x | 1 | -8 | -1 | 3701
Fc1ccc(C2=Nc3cccc4cccc(c34)N2)cc1 | 2 | -1 | -6 | -1 | -1 | 1976
CN(Cc1ccccc1)C(=O)c1cc2cc(F)ccc2[nH]1 | 6 | -1 | -16 | 4 | 0 | 3566
O=S(=O)(NC1CCCCCC1)c1cccc2cccnc12 | 12 | -3 | -6 | -8 | -2 | 16645*
CSc1nc(NCc2ccco2)c2sc3nc(C(C)C)c4c(c3c2n1)CC(C)(C)OC4 | 6 | -1 | 0 | 0 | u | 19909*
CCN(CC)c1ccc(NC(=O)COC(=O)c2cccs2)cc1 | 0 | -2 | 0 | -3 | 0 | 22712*
O=C(Cn1cnc2ccccc2c1=O)NCCC(=O)N1CCN(c2ccccc2)CC1 | -3 | -7 | 2 | -5 | u | 22618*
CCOC(=O)C(=N/O)/C(C)=N/NC(C)=O | 2 | 5 | 46* | -5 | 4 | 4605
Cc1ccc(NC(=S)NNC(=O)c2ccco2)cc1 | -3 | -4 | 2 | 0 | 2 | 21506*
O=C(Nc1ccccc1C(=O)O)c1ccc(NC(=O)c2ccc(Br)o2)cc1 | x | 0 | -1 | -4 | -2 | 23730*
c1ccc(-c2nn3c(Cn4nnc5ccccc54)nnc3s2)nc1 | 3 | -6 | -5 | -6 | 0 | 5692
Cc1ccc(C(=O)Nc2ccccc2OC(F)F)cc1 | -15 | 3 | -2 | -7 | u | 23774*
CCN1C(=O)/C(=C\N2CCN(c3ccc(F)cc3)CC2)SC1=S | -13 | 5 | -2 | -1 | u | 16210*
O=C(CCC(=O)Nc1ccc(F)cc1)N/N=C/c1cccs1 | -1 | -3 | -9 | -1 | 0 | 6561
CCOC(=O)N1CCC(n2c(SCC(=O)NCc3ccco3)nc3ccsc3c2=O)CC1 | x | -4 | -1 | -3 | -1 | 23599*
Cc1nn(CCC(=O)NNC(=O)Nc2ccc(F)cc2)c(C)c1[N+](=O)[O-] | -6 | x | x | x | x | x
O=C(O)C1C2C=CC(C2)C1C(=O)NCCCn1ccnc1 (centres undefined) | 1 | 5 | 0 | -2 | 0 | 22134*
ON=C1CCC2CCCCC2C1 (centres undefined) | 1 | x | -5 | -6 | 0 | 3813
O=C(Nc1ccccc1)N1CCOCC1 | 3 | 3 | 3 | -5 | 0 | 6476
Cn1ccc2ccc(-c3ccc4c(c3)[C@]3(CCC[C@@H](OCc5ccccc5)[C@@H]3NC(=O)CCc3ccccc3)C(=O)N4Cc3ccccc3)cc21 | 4 | x | x | x | x | x
S=c1[nH]nc(-c2n[nH]c3c2CCC3)n1N=Cc1cccs1 | -4 | x | x | x | x | x
Clc1ccccc1NN=Cc1ccccn1 | 4 | x | 1 | 0 | 0 | 3847
O=C(Nc1ccon1)c1ccccc1F | -3 | 2 | -1 | 3 | 1 | 23297*
COc1ccccc1N1CCN(C(=O)CNC(=O)c2cn(-c3ccccc3OC)c(=O)c3ccccc23)CC1 | -8 | 8 | -5 | -2 | -2 | 4597
C[C@@H](NC(=O)Cn1ccc(NC(=O)OCc2ccccc2)nc1=O)c1cccc2ccccc12 | -11 | x | -1 | -1 | 1 | 2783

Screens deposited in PubChem BioAssay by several laboratories.
